Vif inh = inhibitors of HIV Vif. HEK293T cells, Vif self-association by quenched fluorescence, imaging, 24 h. inhibition, % at 7.49 µM. actives 0.35% (n = 340,000); in the data active = inhibition above about 50%, passing the limit was not always enough; inconclusive = no clear call, values can overlap the other calls; inactive = below about 31%
HSF-1 act = increases HSF-1 driven luciferase reporter signal. actives 1.7% (n = 300,000). activation, % at 9 µM. NIH3T3-HGL HSF-1 luciferase reporter, MG132, 8 h; 100% = twice DMSO control signal;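 active = mean replicate activation of at least 50% with a set share of replicates each reaching 50%; inconclusive = only one of those two conditions met; inactive = mean below 50% and too few replicates reaching it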;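 also: 0% = median of the neutral control wells and 100% = twice that signal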
HSF1 inh = HSF1 inhibition. NIH3T3-HGL HSE-luciferase, MG132-induced, luminescence 8 h; active compounds read low. actives 0.77% (n = 300,000). activity change, negative = inhibition, % at 7.5 µM (by protocol);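 active = more than half of replicate wells show activity change below -50%, luminescence cut by over half; inconclusive = some wells, but at most half, below -50%; inactive = no replicate well below -50%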;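 also: luciferase reports HSF-1 transcriptional activity via heat shock element; 0% = median of DMSO wells and -100% = zero luminescence signal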
esBAF inh = SWI/SNF esBAF complex inhibition; AID 602393; reporter increase, % at 12.5 µM; mouse ES cells, Bmi1-luciferase knock-in reporter, 24 h; 100% = twice the neutral-well signal; actives 2% (n = 350,000); in the data active = activation above about 40%; inconclusive = no clear call, values can overlap the other calls;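 also: 0% = median of the plate's neutral control wells and 100% = double that signal; a rise in the Bmi1 reporter signal indicates esBAF inhibition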
Numbers without * were called inactive; ? = inconclusive; . = no result shown. An excerpt weighted towards active compounds, which were near 3.4% of everything screened.

SMILES	Vif inh	HSF-1 act	HSF1 inh	esBAF inh
CO[C@H]1CN(C)C(=O)c2cc(NC(=O)C3CC3)ccc2OC[C@@H](C)N(C(C)=O)C[C@@H]1C	.	.	.	3
O=C(O)c1cccc(-c2csc(C(O)c3ccc(F)c(F)c3)n2)c1 (centres undefined)	-4	.	.	44*
CC(=O)/C(=N/Nc1ccc(Br)cc1)Sc1cccc2cccnc12	-8	67*	30	.
COc1cccc(C(=O)Nc2ccc3c(c2)C(=O)N(C)C[C@@H](OC)[C@H](C)CN(C(=O)C2CCCC2)[C@H](C)CO3)c1	.	.	.	-8
COc1ccc(CCN(C)Cc2c(O)ccc3cc(Br)ccc23)cc1OC	9	204*	164	2
Cc1ccc(-c2ccc3c(c2)O[C@H](CN(C)C(=O)Nc2ccc(C(F)(F)F)cc2)[C@H](C)CN([C@@H](C)CO)S3(=O)=O)cc1	.	.	.	5
Cc1ccccc1Nc1nc(N)nc(-c2oc3ccccc3c2C)n1	0	72*	43	.
COc1ccccc1-c1ccc(Nc2cccc(C(F)(F)F)c2)nn1	-1	19	-4	45*
O=[N+]([O-])c1cccc(-c2nc(-c3ccccc3)no2)c1	9	56*	30	73*
C[C@@H]1CN([C@H](C)CO)C(=O)Cc2cc(NC(=O)Nc3ccc(F)cc3)ccc2O[C@H]1CN(C)Cc1ccncc1	.	.	.	-7
CC(C)SC1=NC(C)(C)C=C(/C=C/c2ccc(Cl)cc2Cl)N1	7	82*	57	.
COc1ccc(O)c(/C=C(\C#N)C(=O)Nc2ccccn2)c1	-1	39	6	8
Brc1ccc(CSc2nnc(-c3ccco3)o2)cc1	-5	56*	36	.
CC1CC(C)CN(C(=O)c2ccc(CSc3nc4ccncc4[nH]3)cc2)C1 (centres undefined)	.	-73	-67*	-12
COc1ccc(NC(=O)N(C)C[C@H]2Oc3ccc(NC(=O)NC4CCCCC4)cc3C(=O)N([C@H](C)CO)C[C@H]2C)cc1	.	.	.	-2
CO[C@H]1CN(C)C(=O)c2ccc(NC(=O)NC(C)C)cc2OC[C@H](C)N(Cc2ccc(-c3ccccn3)cc2)C[C@H]1C	.	.	.	3
CCN(CC)S(=O)(=O)c1ccc(NC(=O)c2ccccn2)cc1	4	28	8	48*
CCOC(=O)c1cc2occc2n1CC(=O)N1CCOCC1	60*	-43	?	-7
N#Cc1ncc(Cc2ccccc2)nc1C#N	-8	97*	97	7
COc1ccc(C(=O)c2ccc(OC)cc2O)c(O)c1	32	18	21	50*
O=C(Nc1ccc2c(c1)OCCO2)c1ccccc1F	0	21	0	-30
O=C1N=C(N2CCCCC2)S/C1=C\c1ccc(Cl)cc1	2	45	21	29
COc1ccc(CCNS(=O)(=O)CCNC(=O)c2ccc(OC)cc2)cc1	-3	5	1	0
CC[n+]1c(/C=C/c2ccc(OC)c(OC)c2)ccc2ccccc21	7	-33	-25	80*
Cn1nc(-c2ccccn2)nc2c(=O)n(C)c(=O)nc1-2	-29	-94	-94*	-27
SMILES	Vif inh	HSF-1 act	HSF1 inh	esBAF inh
CSCCC(NS(=O)(=O)c1cccs1)C(=O)NCc1ccc(C)cc1 (centres undefined)	-11	-17	-7	-4
O=C(N/N=C\C=C\c1ccco1)c1cc(-c2ccc3ccccc3c2)n[nH]1	6	57*	29	.
C[C@H]1CN([C@@H](C)CO)C(=O)Cc2cc(NC(=O)Cn3cnnn3)ccc2O[C@@H]1CN(C)C(=O)Nc1ccc(F)cc1	.	.	.	3
O=C(NC(NC(=S)Nc1ccc(Cl)c(Cl)c1)C(Cl)(Cl)Cl)c1ccco1 (centres undefined)	7	2	0	.
COc1ccc(NC(=O)CCCc2ccccc2)cc1OC	0	4	17	65*
O=C(NC1CC2CCCC(C1)N2C(=O)Nc1ccccc1Cl)C1CC1 (centres undefined)	-5	23	7	-3
CCCC(=O)Nc1ccc2c(c1)C(=O)N(C)[C@@H]1CC[C@@H](CC(=O)NC3CCCC3)O[C@H]1CO2	.	.	.	-3
COc1cc(/C=N/NC(N)=O)cc(Br)c1OCc1ccccc1C	-4	19	2	-5
COc1ccccc1Nc1nc(N)nc(-c2oc3ccccc3c2C)n1	-16	15	-2	6
Fc1ccc(F)c(NC(=S)NCCc2ccccc2)c1	-3	12	0	6
COc1ccc(C(=O)Nc2ccc(OCc3ccccc3)cc2)cc1[N+](=O)[O-]	-1	-67	-61*	-1
C[C@H](CO)N1C[C@H](C)[C@@H](CN(C)C(=O)NC2CCCCC2)Oc2ccc(N(C)C)cc2CC1=O	.	.	.	-2
C[C@@H]1CN([C@H](C)CO)C(=O)c2cccc(NC(=O)NC3CCCCC3)c2O[C@@H]1CN(C)Cc1ccc(Cl)c(Cl)c1	.	.	.	1
Nc1c(C(=O)Nc2ccc3c(c2)OCCO3)nnn1Cc1ccc(Cl)cc1	2	41	22	114*
NNC(=O)c1cccc(COc2ccc(Br)cc2)c1	-6	-41	-35	5
COc1ccccc1-c1cc(C(=O)NCCc2ccccc2)no1	-6	19	20	60*
O=C(NC1CCCC1)c1cc2ccccc2o1	0	-3	-5	.
CCOc1ccc(-c2cc(C(=O)NCCCn3ccnc3)c3cc(Br)ccc3n2)cc1	61*	26	-1	-13
O=C(Nc1cccc(-c2csc(Nc3ccccc3)n2)c1)c1ccccc1	-11	23	13	57*
Cc1ccc(-c2nc3cc(C)ccc3o2)cc1	5	-37	-30	-61
C/C(=N\O)c1sc(-c2ccccc2)nc1C	0	72*	41	.
O=C(Nc1ccc(Cl)c([N+](=O)[O-])c1)c1ccc2c(c1)OCCO2	-3	0	-9	86*
O=C(Nc1ccc(CN2CCOCC2)cc1)c1ccc(Cl)cc1	2	24	15	44*
COC(=O)c1ccc(C(=O)Nc2ccc(F)cc2)cc1	-5	.	.	67*
CC(CNC(=O)c1ccccc1Cl)c1ccccc1 (centres undefined)	-4	-5	-3	48*
SMILES	Vif inh	HSF-1 act	HSF1 inh	esBAF inh
O=C/C(=C\Nc1ccccn1)c1nc2cc(Cl)ccc2o1	61*	29	26	47*
O=C(NC1CCCCC1)c1cc2cc(Br)ccc2o1	-5	68*	49	56*
COC(=O)c1c(C)[nH]c(C(=O)/C=C/c2ccccc2)c1C	-5	59*	27	.
O=C(NC1CCC1)[C@@H]1[C@@H](CO)[C@@H]2Cn3c(cccc3=O)[C@@H]2N1CC1CCOCC1	.	.	.	-4
Cc1nc2c(-c3ccccc3)cnn2c(N)c1-c1ccccc1	-2	-89	-87*	-50
Cn1cnc(S(=O)(=O)N2C[C@@H](O)COC[C@H]3O[C@@H](CC(=O)NC4Cc5ccccc5C4)CC[C@@H]32)c1	.	.	.	3
C[C@@H]1CN([C@@H](C)CO)C(=O)c2cc(NC(=O)C3CCCCC3)ccc2O[C@@H]1CN(C)Cc1ccncc1	.	.	.	-2
O=C(NCc1ccc(OC(F)(F)F)cc1)c1cccc2c1C(=O)c1ccc(N3CCCC3)cc1S2(=O)=O	0	.	.	14
Cc1ccc(S(=O)(=O)N2CCOCC2)cc1NC(=O)c1cc2ccccc2oc1=O	18	.	.	3

From PubChem BioAssay
